Among all 5,500 compounds or so, about 2,000 (36%) were called active. Roughly 18% stayed inconclusive and do not appear here. Cut-off read from the data, not from the text of the source: active = normalized growth mostly below about 0.91 (no sharp cut-off); inconclusive = no clear call, values can overlap the other calls; inactive = mostly above about 0.92. Some of the results follow.
Assay: chemical genetic growth profiling, strain panel (AID 1159580);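 note: tested at 20 µM; growth read once vehicle control cultures reached saturation at 30 °C; 1 = growth at the plate median or of vehicle wells; lower values mean less growth of the strain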
Conditions: growth OD

Measured: normalized growth

N#CCCN1C(=O)C2(OCCO2)c2ccccc21
inactive: S. cerevisiae deletion strains, locus YAL013W, strain DEP1, stronger effect = lower value 1.01 | S. cerevisiae deletion strains, locus YBR229C, strain ROT2, stronger effect = lower value 1.01 | S. cerevisiae deletion strains, locus YCL061C, strain MRC1, stronger effect = lower value 1 | S. cerevisiae deletion strains, locus YDL101C, strain DUN1, stronger effect = lower value 0.976 | S. cerevisiae deletion strains, locus YDR150W, strain NUM1, stronger effect = lower value 0.977 | S. cerevisiae deletion strains, locus YEL061C, strain CIN8, stronger effect = lower value 0.997 | S. cerevisiae deletion strains, locus YGR078C, strain PAC10, stronger effect = lower value 1 | S. cerevisiae deletion strains, locus YHR030C, strain SLT2, stronger effect = lower value 1 | S. cerevisiae deletion strains, locus YHR087W, strain rtc3, stronger effect = lower value 0.991 | S. cerevisiae deletion strains, locus YJL187C, strain SWE1, stronger effect = lower value 1 | S. cerevisiae deletion strains, locus YJR043C, strain POL32, stronger effect = lower value 1 | S. cerevisiae deletion strains, locus YJR075W, strain HOC1, stronger effect = lower value 1 | S. cerevisiae deletion strains, locus YLR039C, strain RIC1, stronger effect = lower value 1.02 | S. cerevisiae deletion strains, locus YLR058C, strain SHM2 (second series), stronger effect = lower value 1 | S. cerevisiae deletion strains, locus YLR085C, strain ARP6, stronger effect = lower value 1.02 | S. cerevisiae deletion strains, locus YLR262C, strain YPT6, stronger effect = lower value 1.02 | S. cerevisiae deletion strains, locus YML094W, strain GIM5, stronger effect = lower value 0.986 | S. cerevisiae deletion strains, locus YMR219W, strain ESC1, stronger effect = lower value 1.01 | S. cerevisiae deletion strains, locus YMR263W, strain SAP30, stronger effect = lower value 1.05 | S. cerevisiae deletion strains, locus YMR307W, strain GAS1, stronger effect = lower value 1.05 | S. cerevisiae deletion strains, locus YNL153C, strain GIM3, stronger effect = lower value 1.02 | S. cerevisiae deletion strains, locus YNL298W, strain CLA4 (second series), stronger effect = lower value 1 | S. cerevisiae deletion strains, locus YNL322C, strain KRE1, stronger effect = lower value 0.997 | S. cerevisiae deletion strains, locus YNR030W, strain Alg12, stronger effect = lower value 1 | S. cerevisiae deletion strains, locus YOL006C, strain TOP1, stronger effect = lower value 1.02 | S. cerevisiae deletion strains, locus YPL055C, strain LGE1, stronger effect = lower value 1.02 | S. cerevisiae deletion strains, locus YPL241C, strain CIN2, stronger effect = lower value 1.01 | S. cerevisiae deletion strains, locus YPR135W, strain CTF4, stronger effect = lower value 1.09 | S. cerevisiae strains, strain wild type, stronger effect = lower value 1.02

From PubChem BioAssay AID1159580 (chemical genetic matrix, 2015)
